The results in this text go back to PubChem BioAssay (EPA / NIEHS).

The source made the active and inactive calls. How the source made its calls: active means hit-call score of the fitted dose curve at least 0.9, where 1 is the maximum; inactive means score below 0.9.

The nature of test [1]: BSK_BT_PBMCCytotoxicity: PBMC Cytotoxicity Assessment in the BioMAP Diversity Plus: BT Assay (AID 2284225).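 Further: PBMC viability measured by Alamar Blue dye reduction fluorescence.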 The conditions noted are these: primary human B cells with PBMC. In a few lines:
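Viability by Alamar Blue reduction (6 h, ex/em 546/580 nm) after 90 h culture of SEB/TSST-1-activated PBMC (20 ng/mL each) given compound 1 h before activation. DMSO served as baseline for curve fitting.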

Read-out in test [2]: Secreted IgG (sIgG), gene 3500
Kind of test: BSK_BT_sIgG: BioMAP Diversity Plus: BT Assay for Secreted IgG (sIgG) Biomarker Activity (AID 2284226). Particulars: primary human B cells with PBMC. In a few lines:
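Cells (B cells with peripheral blood mononuclear cells) are dosed, cultured 24 h, then supernatant IgG is measured by ELISA. DMSO serves as negative control; curves are fitted for signal increase.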

Test [3] can be described thus: BSK_BT_Bcell_Proliferation: Viability Assessment in the BioMAP Diversity Plus: BT Assay for B cell Proliferation (AID 2284227). Particulars: primary human B cells with PBMC. In a few lines:
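Using a human primary B cell–PBMC co-culture, the assay measures total protein by sulforhodamine B absorbance as a gauge of proliferation after 72 h. Analysis followed the positive fitting direction with DMSO as baseline.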

Read-out in test [4]: Interleukin 6 (IL6), IL6 (gene 3569)
Kind of test: BSK_BT_xIL6: BioMAP Diversity Plus: BT Assay for Interleukin 6 (IL6) Biomarker Activity (AID 2284228). Particulars: primary human B cells with PBMC. In a few lines: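 B cells and peripheral blood mononuclear cells (human primary co-culture) were dosed with chemical, and after 24 h IL-6 released into the medium was measured by Luminex xMAP. Responses were analysed as gain of signal over DMSO control.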

Read-out in test [5]: Interleukin 17A (IL17A), IL17A (gene 3605)
Kind of test: BSK_BT_xIL17A: BioMAP Diversity Plus: BT Assay for Interleukin 17A (IL17A) Biomarker Activity (AID 2284229). The conditions noted are these: primary human B cells with PBMC. In a few lines:
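Secreted IL-17A was the measured endpoint, read by Luminex xMAP multiplex in supernatants of a human B cell/PBMC co-culture harvested 24 h after chemical dosing. Signal increase relative to DMSO defined activity.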

Read-out in test [6]: Tumor necrosis factor (Homo sapiens) (UniProt P01375)
Kind of test: BSK_BT_xTNFa: BioMAP Diversity Plus: BT Assay for Tumor necrosis factor alpha (TNF-alpha) Biomarker Activity (AID 2284230). Particulars: primary human B cells with PBMC. In a few lines:
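Endpoint derived in the positive direction versus DMSO vehicle. Cells: B cells together with PBMC, exposed 24 h before TNF-alpha in the medium was read on the Luminex xMAP platform.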

Read-out in test [7]: Vascular cell adhesion molecule 1 (VCAM1), VCAM1 (gene 7412)
Kind of test: BSK_MyoF_VCAM1: BioMAP Diversity Plus: MyoF Assay for Vascular cell adhesion molecule 1 (VCAM1) Biomarker Activity (AID 2284231). Particulars: primary human lung fibroblasts. In a few lines:
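ELISA read-out of VCAM-1 on human lung fibroblasts 24 h after chemical treatment, with positive-direction curve fitting relative to DMSO controls. Parallel cultures were stained with sulforhodamine B for total protein to flag overt cytotoxicity.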

Tumor necrosis factor (Homo sapiens), sequence (P01375 whole entry, looked up): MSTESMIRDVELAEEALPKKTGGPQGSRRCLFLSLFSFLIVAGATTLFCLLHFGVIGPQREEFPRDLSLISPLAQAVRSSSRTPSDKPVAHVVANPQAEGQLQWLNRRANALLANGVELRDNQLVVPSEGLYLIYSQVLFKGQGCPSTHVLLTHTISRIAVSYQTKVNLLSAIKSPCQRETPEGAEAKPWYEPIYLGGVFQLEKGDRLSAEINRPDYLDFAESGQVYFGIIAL

`C=C(C)C(=O)OCCC(F)(F)C(F)(F)C(F)(F)C(F)(F)C(F)(C(F)(F)F)C(F)(F)F`: the outcome in test [1], in test [2], in test [3], in test [4], in test [5] and in test [6] was inactive. The outcome in test [7] was inactive.

Consider `FC1CC(F)(F)C(F)(F)C1(F)F` (stereo not drawn), for which the outcome in test [1], in test [2], in test [3], in test [4], in test [5] and in test [6] was inactive. In addition, in test [7], the outcome was inactive.

`FC(F)(F)C(F)(F)CNCC(F)(F)C(F)(F)F`: the result in test [1], in test [2], in test [3], in test [4], in test [5] and in test [6] was inactive. In addition, the result in test [7] was inactive.

A word on the AC50: it is the concentration giving half of the maximal activity seen. With `O[Si](c1ccccc1)(c1ccccc1)c1ccccc1`, the result in test [1], in test [4] and in test [7] was inactive. Also, the AC50 in test [2] is 14.1 µM (active); in test [3], 27.3 µM (active); in test [5], 28.9 µM (active); in test [6], 38.2 µM (active).

For `OCC(F)(F)C(F)(F)C(F)(F)F`, the outcome in test [1], in test [2], in test [3], in test [4], in test [5] and in test [6] was inactive. Moreover, the outcome in test [7] was inactive.

Consider `OCC(F)(F)C(F)(F)C(F)(F)C(F)F`, for which the result in test [1], in test [2], in test [3], in test [4], in test [5] and in test [6] was inactive. Moreover, the outcome in test [7] was inactive.

With `CC(=O)Nc1ccc(N=Nc2cc(C)ccc2O)cc1`, the result in test [1], in test [3], in test [5] and in test [6] was inactive. In addition, the AC50 in test [2] is 9.61 µM (active); in test [4], 0.016 µM (active); in test [7] it was 20 µM (active).

Regarding `C=CC(F)(F)C(F)(F)C(F)(F)C(F)(F)C(F)(F)C(F)(F)C(F)(F)C(F)(F)F`, the result in test [1], in test [2], in test [3], in test [4], in test [5] and in test [6] was inactive. Moreover, the result in test [7] was inactive.

Consider `CO[Si](OC)(c1ccccc1)c1ccccc1`, for which the result in test [1], in test [2], in test [3], in test [4], in test [5] and in test [6] was inactive. The AC50 in test [7] was 32.8 µM (active).

With `O=C(O)C(F)(F)C(F)(F)C(F)F`, the outcome in test [1], in test [2], in test [3], in test [4], in test [5] and in test [6] was inactive. The result in test [7] was inactive.

For the compound `FC(F)(F)C(F)(F)C(F)(F)C(F)(F)CCI`, the outcome in test [1], in test [2], in test [3], in test [4], in test [5] and in test [6] was inactive. In test [7], the result was inactive.

In the case of `O=C(O)C(F)(OC(F)(F)C(F)(OC(F)(F)C(F)(OC(F)(F)C(F)(F)C(F)(F)F)C(F)(F)F)C(F)(F)F)C(F)(F)F` (stereo not drawn), the result in test [1], in test [2], in test [3], in test [4], in test [5] and in test [6] was inactive. Besides, the result in test [7] was inactive.

Regarding `OCC(F)(F)C(F)(F)C(F)(F)C(F)(F)C(F)(F)C(F)F`, the result in test [1], in test [2], in test [3], in test [4], in test [5] and in test [6] was inactive. In addition, in test [7], the result was inactive.

For the compound `CCCCCCCOC(=O)c1ccccc1C(=O)OCCCCCCC`, the outcome in test [1], in test [3], in test [4], in test [5], in test [6] and in test [7] was inactive. Also, the AC50 in test [2] is 13.3 µM (active).

Regarding `FC(F)(F)C(F)(F)C(F)(F)C(F)(F)C(F)(F)C(F)(F)CC1CO1` (stereo not drawn), the outcome in test [1], in test [2], in test [3], in test [4], in test [5] and in test [6] was inactive. The result in test [7] was inactive.

As to `FC(F)(F)C(F)(F)C(F)(F)CI`, the outcome in test [1], in test [2], in test [3], in test [4], in test [5] and in test [6] was inactive. In test [7], the result was inactive.

In the case of `FC(F)(F)C(F)(F)C(F)(F)C(F)(F)C(F)(F)CCI`, the result in test [1], in test [2], in test [3], in test [4], in test [5] and in test [6] was inactive. Besides, the result in test [7] was inactive.

In the case of `COC(=O)CCC(F)(F)C(F)(F)C(F)(F)C(F)(F)F`, the result in test [1], in test [2], in test [3], in test [4], in test [5] and in test [6] was inactive. For the same compound, the outcome in test [7] was inactive.

On to `CCCCNc1ccccc1`, for which the outcome in test [1], in test [2], in test [3], in test [4], in test [5] and in test [6] was inactive. For the same compound, in test [7], the result was inactive.
